Bioassay records: PubChem BioAssay, several laboratories
This is a sample that favours compounds with a hit; in the whole collection about 2.3% have one here.
697 NFkB inh – inhibitors of the PMA/ionomycin-induced NF-kB reporter in 697 B cells; inhibition, % at 4 µM; 0.33% of 330,000 active; 697 B-cell NF-kB luciferase reporter, 16 h; in the data active = inhibition above about 35%
Jurkat NFkB inh – lowers PMA/ionomycin-induced NF-kB signal in Jurkat cells; PMA/ionomycin-induced NF-kB luciferase reporter, luminescence; inhibition, % at 4 µM; 0.53% of 330,000 active; in the data active = inhibition above about 50%
Shn3 inh set2 – inhibitors of Schnurri-3 3'UTR reporter in osteoblasts; Clone20 osteoblast Shn3 3'UTR firefly luciferase, 24 h; 0.52% of 360,000 active; inhibition, % at 12.5 µM; AID 588674;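 active = mean inhibition of at least 75% with every replicate also reaching 75%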;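 also: 0% = median of neutral control wells and 100% = pilot-screen positive control compound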
H9c2 TAG inh – reduces triacylglycerol accumulation in H9c2 cells | 0.66% of 230,000 active | inhibition, % at 12.5 µM | Nile Red lipid (TAG) fluorescence; cells loaded with 200 µM oleic acid;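 active = pattern-corrected inhibition of lipid staining of at least 50% with the nuclear-stain viability signal not falling by more than 50%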;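 also: 0% = DMSO wells and 100% = triacsin C control wells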
Gli-Sufu block – Gli-Sufu pathway antagonism | 0.74% of 340,000 active | Sufu-KO-LIGHT fibroblasts, Gli luciferase reporter luminescence | inhibition, % at 5 µM | AID 588413;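 active = inhibition above about 55%, limit read from the data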;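 also: 0% = DMSO-treated cells and 100% = wells with medium but no cells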
aSyn 5UTR inh – 5' untranslated region of α-synuclein, MLPCN primary screen. alpha-synuclein 5'UTR reporter, inhibitor activity. inhibition, % (tested at 7.5 µM). 0.82% of 300,000 active; in the data active = inhibition above about 60%;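 also: H4 neuroglioblastoma cells stably carrying SNCA 5'UTR luciferase fusion; 0% = DMSO wells and 100% = positive control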
Active calls of the source: *; nt = not tested or not shown; ! = repeats disagree.

SMILES	697 NFkB inh	Jurkat NFkB inh	Shn3 inh set2	H9c2 TAG inh	Gli-Sufu block	aSyn 5UTR inh
Cc1cc(S(=O)(=O)c2ccc(Cl)cc2)nc(S(=O)(=O)c2ccc(Cl)cc2)c1C#N	nt	nt	90.8*	66.0	nt	nt
CC1CCC(C(C)C)C(OC(=O)Cn2c(-c3ccc(F)cc3)[n+](C)c3ccccc32)C1 (stereo not drawn)	-105.6	36.8	72.0	nt	80.9*	nt
Cc1ccc(CNC(=O)c2cccc(S(C)(=O)=O)c2)cc1	17.5	9.0	-2.9	-9.9	-5.8	8.7
Cc1c(C(=O)N/N=C/C(C)C)[nH]c2c([N+](=O)[O-])cccc12	5.6	5.1	-3.7	-2.8	-12.8	68.0*
COc1cc2sc(-c3ccccc3OC)c(-c3ccc(OCCN4CCCCC4)cc3)c2cc1OC	-2.1	-1.2	-11.1	81.2*	14.0	nt
COc1ccc2cc3c(N)nn(C(=O)c4ccccc4Cl)c3nc2c1	16.8	34.3	8.3	36.4	-22.5	65.3*
COC(=O)c1ccc(C)c(NS(=O)(=O)c2ccc(OC)cc2)c1	12.9	35.8	3.5	nt	32.4	81.9*
N#Cc1cnn2c1nc(N1CCCCC1)c1ccccc12	26.9	15.6	-1.1	12.0	-4.9	64.3*
CCCCn1c(SCC(=O)N2c3ccccc3CCc3ccccc32)nc2c1c(=O)n(C)c(=O)n2C	21.2	8.6	5.8	10.7	7.9	73.7*
Nc1cccc(C(=O)Nc2cccc3ncccc23)c1	7.4	-5.4	-2.0	nt	0.8	15.4
CCn1c(=O)n(CC)c2cc(N3CCCC3)c(NC(=O)c3cccc(Cl)c3)cc21	7.7	7.7	-22.3	nt	11.2	28.1
CC(C)CC(N)c1csc(Nc2ccc(C(=O)c3ccccc3)cc2)n1 (stereo not drawn)	nt	nt	48.7	34.9	nt	nt
O=S(=O)(c1ccc(Cl)cc1)N1CCC(c2nc3ccccc3[nH]2)CC1	8.0	11.7	20.8	nt	-6.5	75.9*
Cc1cccc(-c2nnc3n2N=C(c2ccccc2)CS3)c1	-17.7	13.2	-19.1	nt	5.5	63.0*
CC1=NNC(=O)/C1=C\c1cn(-c2ccccc2)nc1-c1ccccc1	nt	nt	97.3*	3.1	6.1	23.5
CCOC(=O)[C@@H]1[C@H]2COc3ccc(Br)cc3[C@H]2N2C(=O)N(c3ccc(C)cc3)C(=O)[C@]12C	1.9	7.2	-21.2	8.2	2.4	-0.3
COc1ccc(NC(=O)CCOc2cc(C)ccc2C)cc1S(=O)(=O)N1CCCCC1	2.6	17.1	92.6*	-20.0	8.7	nt
Cn1c(=O)c2nc(NCc3ccccc3)cnc2n(C)c1=O	-4.9	7.9	2.6	nt	17.7	18.8
O=C(Nc1cc2ccccc2oc1=O)c1ccccc1	-168.9	-48.9	21.6	nt	-29.0	73.7*
O=C(N=C1c2ccccc2CN1c1ccc(F)c(F)c1)c1cccnc1	1.9	-2.1	-14.4	nt	-22.3	-83.7
O=C(NCCc1ccccc1)C(=O)NCCC1CCCCN1S(=O)(=O)c1cccs1 (stereo not drawn)	-2.0	8.1	9.9	-5.7	-3.5	15.0
COc1ccc(C(NC(C)=O)c2cc(Cl)c3cccnc3c2O)cc1OC (stereo not drawn)	-19.9	4.1	88.7*	nt	20.6	46.1
Cc1c(Cl)ccc2c(C(=O)NCCN3CCCCC3)cc(-c3ccccn3)nc12	-7.1	-0.9	-10.8	42.5	10.0	26.7
CC(C)[C@H](NC(=O)c1ccccc1Br)C(=O)OCc1nc2ccsc2c(=O)[nH]1	12.2	11.3	-4.8	1.7	-6.3	-4.0
CN(C)CC/C=C1\c2ccccc2Sc2cc(F)c(Cl)cc21	11.5	11.6	42.1	62.2*	14.4	-3.6
SMILES	697 NFkB inh	Jurkat NFkB inh	Shn3 inh set2	H9c2 TAG inh	Gli-Sufu block	aSyn 5UTR inh
Cc1nn2c(NCc3ccccn3)cc(C(C)(C)C)nc2c1-c1ccccc1	-14.7	-19.1	25.5	-11.3	-6.3	23.2
O=C(Nc1ccnn1C1CCN(Cc2c(F)cccc2Cl)CC1)C1CCCC1	1.4	5.6	9.6	nt	27.1	-1.4
Cc1ccc(C(C)C)cc1NC(=O)Nc1ccc([N+](=O)[O-])cc1	11.9	1.0	86.9*	nt	1.8	44.6
O=C(N/N=C/c1cccs1)c1n[nH]c2c1CCC2	-92.7	17.3	-27.2	nt	-71.9	67.9*
O=C(CSc1n[nH]c(-c2ccccn2)n1)Nc1ccc(Cl)cc1	-6.2	-3.9	76.0	nt	15.7	73.6*
COc1cccc(CNS(=O)(=O)/C=C/c2ccc(OC)c(OC)c2)c1	13.3	9.5	-0.3	-0.2	4.2	-0.3
